PubChem BioAssay AID488832 (National Center for Advancing Translational Sciences (NCATS), 2010)
Results filed as inconclusive are left out. The source made the active and inactive calls. Calls come from the whole dose curve; as a rule, active = well fitted activation curve with a large enough effect; inconclusive = small, poorly fitted or top-dose-only effect; inactive = no such curve, though single readings can be large or run the other way.

Test: Confirmation Concentration-Response Assay for Enhancers of SMN2 Splice Variant Expression for Further Probe SAR
Settings: HEK293 SMN2 exon7-luciferase splicing reporter, luminescence, 30-36 h; series mostly up to 46.1 µM; activity, positive = activation: at the top concentration
Excerpt: NIH Chemical Genomics Center [NCGC] NIH Molecular Libraries Probe Production centers Network [MLPCN] MLPCN Grant: R03 MH084179-01 Assay Submitter (PI): Elliot Androphy NCGC Assay Overview: Spinal muscular atrophy (SMA) is caused by insufficient levels of the survival motor neuron protein SMN. The SMN locus on chromosome 5q13 contains two inverted copies of SMN called SMN1 and SMN2 which are 99% identical at the amino acid level. SMN1 is a fully functional protein and SMN2 skips exon 7 90% of the time. Skipping of exon 7 produces non-functional protein product. 10% of the SMN2 protein includes exon 7 and is fully functional. In the SMA disease state, mutations in the SMN1 locus are the cause of the disease state. Because only 10% of SMN2 is of the fully functional form, it is not sufficient to overcome the deficiency produced by the loss of the SMN1 product. A therapy that either increase the amount of SMN2 product made or to increase the inclusion of exon 7 has been proposed for the treatment of SMA. We have designed an assay to identify small molecules that can increase the amount of functional SMN2 product by appending a luciferase reporter gene after the native SMN2 gene, such that inclusion of exon 7 in the expressed product places the luciferase sequence in frame, thus generating functional luciferase enzyme.
NCGC Assay Protocol Summary: This screen utilizes a luciferase reporter gene assay, combining the promoter with the major portion of the native SMN2 cDNA (exons 1 -7, intron 8 , exon 8 fused to luciferase) stably expressed in HEK293 cells. Compounds that increase luciferase signal presumably enhance expression of the functional SMN2 splice variant. Passaging media contained DMEM w/ glutamax (+phenol red) 10% FCS, 1x pen/strep, 200 ug/ml hygro, 1x sodium pyruvate. Assay media contained DMEM w/ glutamax (-phenol red) 10% FCS, 1x pen strep, 1x pyruvate Sequence, Parameter, Value, Description (1) Cells, 5 uL, 2000 cells/well, 1536 TC treated White solid bottom plate (2) Time, 10-12 hours, 37C 5% CO2 (3) Compound, 23 nl, MLSMR Library (4) Control Compound, 23 nL, Sodium butyrate st 4.5mM (final) conc (5) Time, 30-36 hours, 37C 5% CO2 (6) Reagent, 3 ul, One Glo (TM) from Promega (7) Time, 5-15 minutes, Room temp (8) Detector, Viewlux: luminescent read, 60 second integration, high speed 2x binning Keywords: Spinal muscular atrophy, SMA, SMN2, high throughput screening, MLSMR, MLPCN, NIH Roadmap, qHTS and NCGC

SMILES | Potency | activity, positive = activation
NC(=O)C1CCN(c2nc(-c3ccccc3)cs2)CC1 | 3.07 µM (active) | –
O=C(c1ccccc1)N1CCN(c2nc(-c3ccc(Br)cc3)cs2)CC1 | – | -42.8% (inactive)
NC(=O)C1CCN(c2nc(-c3cccc4ccccc34)cs2)CC1 | – | -9.52% (inactive)
O=C(O)C1CCN(c2ncc(-c3ccc4c(c3)OCCCO4)s2)CC1 | 0.0087 µM (active) | –
NC(=O)C1CCN(c2nc(-c3ccc4c(c3)OCCCO4)cs2)CC1 | 0.487 µM (active) | –
